Screening data from PubChem BioAssay.
HP1b chromo inh: HP1-beta chromodomain-methylated histone interaction inhibition | P83916 | AlphaScreen HP1-beta / biotin-H3K9me3 peptide binding | Potency, µM (top dose mostly 114 µM), usual class: inhibitors | 0.56% of 390,000 active; also: nearly all actives have a fitted effect of over 70% in size
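HP1-beta protein (50 nM final) preincubated 30 min at room temperature with biotinylated H3(1-18)K9me3 peptide (50 nM) in PBS pH 7.4, 0.01% Tween-20, then compound added for 30 min. AlphaScreen streptavidin donor/nickel chelate acceptor beads (10 ug/mL final), 30 min dark, luminescence read.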
L3MBTL1 block: inhibitors of human L3MBTL1 | Q9Y468 | AlphaScreen L3MBTL1–H3K9me1 peptide binding | Potency, µM (doses to about 57.1 µM), hits mostly inhibitors | 0.66% of 230,000 active; also: nearly all actives have a fitted effect of over 60% in size
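L3MBTL1 50 nM + b-AHA-H3(1-15)K9me1 75 nM, 30 min RT; compound added, 30 min RT; streptavidin donor/Ni-chelate acceptor beads 10 ug/mL each final, 30 min RT dark; AlphaScreen read.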
BAZ2B block: blocks human BAZ2B; AlphaScreen BAZ2B-H3K14Ac peptide displacement; 4.4% of 360,000 active; Potency, µM (top dose mostly 114 µM), actives largely listed as inhibitors; Q9UIF8; AID 504333; also: nearly all actives have a fitted effect of over 60% in size
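AlphaScreen displacement of biotin-H3(5-23)K14Ac peptide (50 nM final) from BAZ2B (50 nM final) in PBS pH 7.4, 0.01% Tween-20; complex preformed 30 min RT, then compounds (top 110 uM) 30 min RT, beads 20 min dark.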
G9a block: G9a (human) methyltransferase inhibition; G9a H3K9 monomethylation, AlphaScreen, 2 h; 8.8% of 350,000 active; Potency, µM (top dose mostly 102 µM), actives largely listed as inhibitors; also: nearly all actives have a fitted effect of over 75% in size
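Signal arises when biotinylated H3K9 peptide, once monomethylated, bridges streptavidin donor and antibody-captured acceptor beads. Enzyme at 20 nM was preincubated 15 min with test compounds; peptide 500 nM and SAM 20 uM then reacted for 2 h.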
JMJD2A Tudor: inhibitors of human JMJD2A Tudor domain | 4.4% of 390,000 active | AlphaScreen JMJD2A-Tudor / H3K4me3 peptide binding | O75164 | Potency, µM (series often up to 114 µM), most hits filed as inhibitors; also: nearly all actives have a fitted effect of over 50% in size
Sfp inh: inhibitors of Bacillus subtilis Sfp phosphopantetheinyl transferase. Q9F4F7. Biochemical Sfp PPTase activity, qHTS. 3.5% of 310,000 active. Potency, µM, usual class: inhibitors;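 also: the enzyme is Sfp with the accession as filed and its product quenches rhodamine fluorescence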
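Compounds were incubated with enzyme (final 15 nM) for 15 min at room temperature before substrate addition started the reaction. Fluorescence at 525 nm excitation, 598 nm emission was recorded immediately and after 30 minutes.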
Of the large screens only hits and unclear results are named; the others gave an inactive call. Only some compounds are listed: those with a hit (about 12% of all), similar ones and a draw of the others. Calls follow the shape of the dose curve; as a rule, active = well fitted curve in the direction sought with a large enough effect; inconclusive = small, poorly fitted or top-dose-only effect, or another doubt; inactive = no such curve, though single readings can be large; an effect the other way counts as inactive or inconclusive.

COc1ccc(N2Cc3ccccc3C2=NC(=O)c2cncc(Br)c2)cc1	G9a block 31.6µM, JMJD2A Tudor inconclusive
CCc1nnc(NC(=O)CSCc2cc(=O)c3ccc(C)cc3[nH]2)s1	none (no result: L3MBTL1 block, Sfp inh)
Cc1ccc(S(=O)(=O)Nc2nc(-c3ccc(F)cc3)cs2)cc1	BAZ2B block inconclusive, G9a block 50.1µM
Cc1ccc(S(=O)(=O)Nc2c(C)nc3nc(C)[nH]n3c2=O)cc1	G9a block 79µM, JMJD2A Tudor inconclusive (no result: L3MBTL1 block)
COc1ccc2nc(C)cc(SCC(=O)N/N=C/c3ccc(O)cc3O)c2c1	none
COc1ccc(-n2cnnc2SC(C)c2nc3sc(C)c(C)c3c(=O)[nH]2)cc1 (centres undefined)	G9a block inconclusive, Sfp inh 89µM (no result: HP1b chromo inh, JMJD2A Tudor)
Oc1cc2c(cc1C(c1ccc(Br)cc1)N1CCCC1)OCO2 (centres undefined)	HP1b chromo inh 15.8µM, L3MBTL1 block inconclusive, BAZ2B block 39.8µM, G9a block 1.58µM, JMJD2A Tudor 7.94µM, Sfp inh 17.8µM
CC(=O)c1ccc(S(=O)(=O)Nc2ccc(N3CCOCC3)cc2)cc1	G9a block 28µM (no result: L3MBTL1 block)
Cc1ccc(CNC(=O)c2ccccc2SCC(=O)NCC2CCCCC2)cc1	G9a block 45µM
CCc1c(C)c2cc(Cl)c(O)c(CN(C)C)c2oc1=O	JMJD2A Tudor inconclusive
O=[N+]([O-])c1cccc(C2NCC(c3ccccc3Cl)c3c2[nH]c2ccccc32)c1 (centres undefined)	HP1b chromo inh inconclusive, L3MBTL1 block inconclusive, BAZ2B block 35µM, G9a block 40µM, JMJD2A Tudor inconclusive
Cc1ccc(CNC(=O)C2CCN(S(=O)(=O)c3cccs3)CC2)o1	G9a block 8.9µM, Sfp inh 18µM
CCCC[C@H](CC)CN=C(N)NC(N)=NCCCCCCN=C(N)NC(N)=NC[C@@H](CC)CCCC	G9a block inconclusive, Sfp inh 8.9µM (no result: HP1b chromo inh, L3MBTL1 block, BAZ2B block, JMJD2A Tudor)
CCC1Nc2ncnc(N3CCN(c4ccccn4)CC3)c2N(Cc2ccc(Cl)cc2)C1=O (centres undefined)	BAZ2B block 56.2µM, JMJD2A Tudor inconclusive (no result: Sfp inh)
C=CCCn1c(Cl)c(C#N)sc1=O	none (no result: L3MBTL1 block, BAZ2B block, G9a block)
CCCCCCCCCCC(CO)CCCCCCCC (centres undefined)	none (no result: HP1b chromo inh, L3MBTL1 block, BAZ2B block, JMJD2A Tudor)
Brc1ccc(C2=Nn3c(nnc3-c3cccnc3)SC2)s1	JMJD2A Tudor 50µM
Cc1ccc(C(=O)NCC(c2ccco2)N2CCc3ccccc32)cc1 (centres undefined)	BAZ2B block inconclusive, G9a block 50.1µM, JMJD2A Tudor inconclusive (no result: Sfp inh)
CCn1cc(C(=O)N2CCN(c3cccc(Cl)c3)CC2)c(=O)c2cc(S(=O)(=O)N3CCCCC3)ccc21	none (no result: L3MBTL1 block, BAZ2B block, Sfp inh)
Cc1ccc(O)c(Nc2nc(-c3ccccc3)nc3ccccc23)c1	none
Cc1cc(C)cc(-n2c(SCC(=O)Nc3nnc(C)s3)nc3c([nH]c4ccccc43)c2=O)c1	none (no result: L3MBTL1 block, Sfp inh)
Cc1ccc(CN(C(=O)c2ccco2)C(C(=O)NC2CCCC2)c2ccc(N3CCOCC3)cc2)cc1 (centres undefined)	G9a block 28.2µM
C(=NN=C1c2ccccc2-c2ccccc21)c1c[nH]c2ccccc12	HP1b chromo inh inconclusive, JMJD2A Tudor 22.4µM (no result: L3MBTL1 block, BAZ2B block, G9a block, Sfp inh)
CC1CCN(S(=O)(=O)c2ccc(S(=O)(=O)N3CCC4(CC3)OCCO4)cc2)CC1	G9a block 11.2µM
O=C(Nc1ccc(F)cc1F)c1cc2ccc3cccnc3c2[nH]1	JMJD2A Tudor inconclusive (no result: L3MBTL1 block, Sfp inh)
N#Cc1c(-n2ncnc2-c2ccc(Br)cc2)sc2c1CCCCC2	HP1b chromo inh inconclusive, G9a block inconclusive, JMJD2A Tudor inconclusive (no result: L3MBTL1 block, Sfp inh)
NC(=S)N/N=C/c1ccc(/C=N/NC(N)=S)cc1	none (no result: G9a block)
Nc1ccc(SCc2cccnc2)cc1	G9a block 45µM (no result: L3MBTL1 block)
COc1ccccc1CNC(=O)CN1C(=O)c2cccnc2Oc2ccccc21	none (no result: L3MBTL1 block, Sfp inh)
CC(NC(=O)Cn1ccc2cc(S(=O)(=O)N3CCCCCC3)ccc21)c1ccccc1 (centres undefined)	none (no result: L3MBTL1 block, Sfp inh)
CCN(C)C(=O)Oc1cccc([C@H](C)N(C)C)c1	none (no result: HP1b chromo inh, L3MBTL1 block, BAZ2B block, JMJD2A Tudor)
CCN(CC)c1ccc(CN2CCC(C(=O)NCc3ccc(C)cc3)CC2)cc1	HP1b chromo inh inconclusive, JMJD2A Tudor 20µM (no result: G9a block)
